Data: the supplement of paper PMC8728848
Shown is part of a subset that was picked to be rich in the strongest signals.

Columns and labels:
Assay in all cases: glycan array binding signal (z-score within array); higher = stronger binding
Conditions in all cases: glycan notation: IUPAC condensed, linker removed
[1] = molecular target: GalNAc(b1-4)GlcNAc(b1-2)Man(a1-3)[GalNAc(b1-4)GlcNAc(b1-2)Man(a1-6)]Man(b1-4)GlcNAc(b1-4)GlcNAc
Summary of the method: (§1)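 Glycan array data were curated from 3228 arrays in the Consortium for Functional Glycomics database and kept only where the protein sequence was available. Glycan names were converted to IUPAC-condensed notation, and columns mapping to the same glycan were averaged. The binding signal is a within-array Z-score, averaged across arrays of the same protein sequence at different concentrations or buffers and across linkers. Negative Z-scores can be read as non-binding.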

GlcA(b1-3)GlcNAc = molecular target: GlcA(b1-3)GlcNAc
Summary of the method: as §1

[2] = molecular target: GlcNAc(a1-4)Gal(b1-4)GalNAc
Summary of the method: as §1

[3] = molecular target: GlcNAc(a1-4)Gal(b1-4)GlcNAc(b1-3)Gal(b1-4)GlcNAc(b1-3)Gal(b1-4)GlcNAc
Summary of the method: as §1

[4] = molecular target: GlcNAc(b1-3)Gal(b1-4)GlcNAc(b1-3)Gal(b1-4)GlcNAc(b1-2)Man(a1-3)[GlcNAc(b1-3)Gal(b1-4)GlcNAc(b1-3)Gal(b1-4)GlcNAc(b1-2)Man(a1-6)]Man(b1-4)GlcNAc(b1-4)GlcNAc
Summary of the method: as §1

[5] = molecular target: GlcNAc(b1-3)Gal(b1-4)GlcNAc(b1-3)Gal(b1-4)GlcNAc(b1-3)Gal(b1-4)GlcNAc(b1-2)Man(a1-3)[GlcNAc(b1-3)Gal(b1-4)GlcNAc(b1-3)Gal(b1-4)GlcNAc(b1-3)Gal(b1-4)GlcNAc(b1-2)Man(a1-6)]Man(b1-4)GlcNAc(b1-4)GlcNAc
Summary of the method: as §1

[6] = molecular target: GlcNAc(b1-3)Gal(b1-4)GlcNAc(b1-3)Gal(b1-4)GlcNAc(b1-3)Gal(b1-4)GlcNAc(b1-3)Gal(b1-4)GlcNAc(b1-2)Man(a1-3)[GlcNAc(b1-3)Gal(b1-4)GlcNAc(b1-3)Gal(b1-4)GlcNAc(b1-3)Gal(b1-4)GlcNAc(b1-3)Gal(b1-4)GlcNAc(b1-2)Man(a1-6)]Man(b1-4)GlcNAc(b1-4)[Fuc(a1-6)]GlcNAc
Summary of the method: as §1

[7] = molecular target: GlcNAc(b1-3)Gal(b1-4)GlcNAc(b1-3)Gal(b1-4)GlcNAc(b1-3)Gal(b1-4)GlcNAc(b1-3)Gal(b1-4)GlcNAc(b1-2)[GlcNAc(b1-3)Gal(b1-4)GlcNAc(b1-3)Gal(b1-4)GlcNAc(b1-3)Gal(b1-4)GlcNAc(b1-3)Gal(b1-4)GlcNAc(b1-6)]Man(a1-6)[GlcNAc(b1-3)Gal(b1-4)GlcNAc(b1-3)Gal(b1-4)GlcNAc(b1-3)Gal(b1-4)GlcNAc(b1-3)Gal(b1-4)GlcNAc(b1-2)Man(a1-3)]Man(b1-4)GlcNAc(b1-4)[Fuc(a1-6)]GlcNAc
Summary of the method: as §1

[8] = molecular target: GlcNAc(b1-3)Gal(b1-4)GlcNAc(b1-6)[Gal(b1-3)]GalNAc
Summary of the method: as §1

GlcNAc(b1-4)GlcNAc = molecular target: GlcNAc(b1-4)GlcNAc
Summary of the method: as §1

[9] = molecular target: GlcNAc(b1-4)GlcNAc(b1-4)GlcNAc(b1-4)GlcNAc(b1-4)GlcNAc
Summary of the method: as §1

Kdn(a2-6)Gal(b1-4)GlcNAc = molecular target: Kdn(a2-6)Gal(b1-4)GlcNAc
Summary of the method: as §1

Man(a1-6)Man = molecular target: Man(a1-6)Man
Summary of the method: as §1

[10] = molecular target: Neu5Ac(a2-3)Gal(b1-3)GlcNAc(b1-3)Gal(b1-4)GlcNAc
Summary of the method: as §1

[11] = molecular target: Neu5Ac(a2-3)Gal(b1-3)[Fuc(a1-4)]GlcNAc(b1-3)Gal(b1-3)[Fuc(a1-4)]GlcNAc
Summary of the method: as §1

[12] = molecular target: Neu5Ac(a2-3)Gal(b1-3)[GlcNAc(b1-6)]GalNAc
Summary of the method: as §1

[13] = molecular target: Neu5Ac(a2-3)Gal(b1-4)GlcNAc(b1-2)Man(a1-3)[GlcNAc(b1-4)][Neu5Ac(a2-3)Gal(b1-4)GlcNAc(b1-2)Man(a1-6)]Man(b1-4)GlcNAc(b1-4)GlcNAc
Summary of the method: as §1

[14] = molecular target: Neu5Ac(a2-3)[GalNAc(b1-4)]Gal(b1-4)GlcNAc
Summary of the method: as §1

Neu5Ac(a2-6)Gal = molecular target: Neu5Ac(a2-6)Gal
Summary of the method: as §1

[15] = molecular target: Neu5Ac(a2-6)Gal(b1-4)GlcNAc(b1-2)Man
Summary of the method: as §1

[16] = molecular target: Neu5Ac(a2-6)Gal(b1-4)GlcNAc(b1-3)Gal(b1-4)GlcNAc(b1-3)Gal(b1-4)GlcNAc
Summary of the method: as §1

[17] = molecular target: Neu5Ac(a2-6)Gal(b1-4)GlcNAc(b1-3)Gal(b1-4)GlcNAc(b1-3)Gal(b1-4)GlcNAc(b1-2)Man(a1-3)[Neu5Ac(a2-6)Gal(b1-4)GlcNAc(b1-3)Gal(b1-4)GlcNAc(b1-3)Gal(b1-4)GlcNAc(b1-2)Man(a1-6)]GalNAc
Summary of the method: as §1

[18] = molecular target: Neu5Ac(a2-8)Neu5Ac(a2-3)Gal(b1-4)GlcNAc
Summary of the method: as §1

[19] = molecular target: Neu5Ac(a2-8)Neu5Ac(a2-3)[GalNAc(b1-4)]Gal(b1-4)Glc
Summary of the method: as §1

[20] = molecular target: Neu5Ac(a2-8)Neu5Ac(a2-8)Neu5Ac(a2-3)[Gal(b1-3)GalNAc(b1-4)]Gal(b1-4)Glc
Summary of the method: as §1

[21] = molecular target: Neu5Ac(a2-8)Neu5Gc(a2-3)Gal(b1-4)GlcNAc
Summary of the method: as §1

Neu5Ac(b2-6)GalNAc = molecular target: Neu5Ac(b2-6)GalNAc
Summary of the method: as §1

[22] = molecular target: Neu5Gc(a2-3)Gal(b1-3)GlcNAc
Summary of the method: as §1

[23] = molecular target: Neu5Gc(a2-8)Neu5Gc(a2-3)Gal(b1-4)GlcNAc(b1-3)Gal(b1-4)GlcNAc
Summary of the method: as §1

B1: PX9961C-bth-497-22-497 (Bacteroides thetaiotaomicron) (protein)
chain: DWLDLNTTSSVETGQAIVTLDDAQIALNGIYRLASGHSYYGDNYWYYGDCRAADVQARITKGDGKRVSPYYEYNVLASDNLNIVLPWNTVYKVIRQTNNLIQKIESGSIQSSDTKELNRIKSEALVMRGLSLFNLTRLFGMPYTNDKGASLGVPIETSPSDPTHKPSRSTVAQCYEQVVSDMSNALSGLRQETSNGYINYWAAQALLSRVYLNMGEYQKAYDAATDVIKNNGGRYQLYSYEEYPNVWGQDFQSESLFELYITLSEPSGGTGGEGAPMVYANEATVDWNNLILSEDFLNLLNEDPKDVRHCLTKESVIENNTGLPAAAMHEKVYLAKFPGKTGDDPKTNNICIIRLSEVYLNAAEAGLKKGTDIEEAQGYLNDIISRRTTDTSQQVSTETFTLDRILKERRKELVGEGEVFYDYLRNGLAIERKGSWHLETLKASNAQKIEATDLRIALPIPQSEIDANPNIQQNPR
[1]
  glycan array binding signal (z-score): 1.18
GlcA(b1-3)GlcNAc
  glycan array binding signal (z-score): 0.671
[2]
  glycan array binding signal (z-score): -0.269
[3]
  glycan array binding signal (z-score): 0.15
[4]
  glycan array binding signal (z-score): 1.6
[5]
  glycan array binding signal (z-score): 0.098
[6]
  glycan array binding signal (z-score): 2.24
[7]
  glycan array binding signal (z-score): -0.034
[8]
  glycan array binding signal (z-score): 1.56
GlcNAc(b1-4)GlcNAc
  glycan array binding signal (z-score): -0.2
[9]
  glycan array binding signal (z-score): -0.492
Kdn(a2-6)Gal(b1-4)GlcNAc
  glycan array binding signal (z-score): -0.057
Man(a1-6)Man
  glycan array binding signal (z-score): -0.481
[10]
  glycan array binding signal (z-score): 0.993
[11]
  glycan array binding signal (z-score): 2.16
[12]
  glycan array binding signal (z-score): -0.029
[13]
  glycan array binding signal (z-score): -0.279
[14]
  glycan array binding signal (z-score): -0.469
Neu5Ac(a2-6)Gal
  glycan array binding signal (z-score): 0.311
[15]
  glycan array binding signal (z-score): -0.411
[16]
  glycan array binding signal (z-score): -0.506
[17]
  glycan array binding signal (z-score): 0.689
[18]
  glycan array binding signal (z-score): -0.198
[19]
  glycan array binding signal (z-score): -0.361
[20]
  glycan array binding signal (z-score): -0.241
[21]
  glycan array binding signal (z-score): 13.7
Neu5Ac(b2-6)GalNAc
  glycan array binding signal (z-score): -0.424
[22]
  glycan array binding signal (z-score): -0.496
[23]
  glycan array binding signal (z-score): 0.531
